Screening results: PubChem BioAssay, National Center for Advancing Translational Sciences (NCATS)
BAZ2B inh = inhibitors of human BAZ2B bromodomain; AID 504333; AlphaScreen BAZ2B-H3K14Ac peptide displacement; actives 4.4% (n = 360,000); Q9UIF8; Potency, µM (highest dose often 114 µM), for inactives: top-dose activity change, negative = inhibition, usual class: inhibitors; further: potency means the concentration at half of the fitted maximal effect; on the % scale 0 is the no-effect control and ±100 the full control effect; nearly all actives have a fitted effect of over 60% in size
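Multi-concentration screen (max 110 uM) measuring displacement of acetylated histone H3 peptide from BAZ2B by AlphaScreen, using 50 nM protein, 50 nM peptide and 10 ug/mL streptavidin donor plus Ni-chelate acceptor beads.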
HP1b chromo inh = inhibitors of HP1-beta chromodomain binding to methylated histone tails. AID 540317. Potency, µM (highest dose often 114 µM), without a hit: top-dose activity change, negative = inhibition, actives largely listed as inhibitors. actives 0.56% (n = 390,000). AlphaScreen HP1-beta / biotin-H3K9me3 peptide binding. P83916; further: potency means the concentration at half of the fitted maximal effect; nearly all actives have a fitted effect of over 70% in size
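AlphaScreen: HP1-beta (50 nM) preformed 30 min with biotin-H3(1-18)K9me3 peptide (50 nM) in PBS pH 7.4, 0.01% Tween-20. Compound added for 30 min at RT, then streptavidin donor/nickel chelate acceptor beads (10 ug/mL) for 30 min.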
JMJD2A Tudor inh = JMJD2A Tudor domain (human) inhibition | Potency, µM (doses to about 114 µM), without a hit: at the top dose activity change, negative = inhibition, most hits filed as inhibitors | AlphaScreen JMJD2A-Tudor / H3K4me3 peptide binding | O75164 | AID 504339 | actives 4.4% (n = 390,000); further: potency means the concentration at half of the fitted maximal effect; on the % scale 0 is the no-effect control and ±100 the full control effect; nearly all actives have a fitted effect of over 50% in size
G9a inh = inhibitors of human histone lysine methyltransferase G9a. Q96KQ7. G9a H3K9 monomethylation, AlphaScreen, 2 h. Potency, µM (series often up to 102 µM), without a hit: top-dose activity, negative = inhibition, hits mostly inhibitors. actives 8.8% (n = 350,000). AID 504332; further: potency means the concentration at half of the fitted maximal effect; on the % scale 0 is the no-effect control and ±100 the full control effect; nearly all actives have a fitted effect of over 75% in size
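Quantitative HTS format: methyltransferase activity on a biotin-tagged H3K9 peptide is measured by AlphaScreen, using a rabbit anti-monomethyl-H3K9 antibody with streptavidin donor and anti-IgG acceptor beads. Final levels are 20 nM enzyme, 500 nM peptide, 20 uM SAM; 2 h RT.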
CtBP-E1A blk = blocks the CtBP interaction with E1A; actives 0.49% (n = 340,000); AlphaScreen GST-E1A/His-CtBP binding, 1536-well; active compounds read low; activity change, % (no concentration beside the values); in the data active means activity change below about -65%; inconclusive means mostly about -30% to -63%; further: on the % scale 0 is the no-effect control and ±100 the full control effect
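Homogeneous bead-based format: GST-tagged E1A captured on glutathione donor beads, His-tagged CtBP on nickel acceptor beads; compounds precede bead addition by 2 h at 37 °C.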
Six1-Eya2 inh = inhibitors of human Six1/Eya2 interaction; Q15475+O00167; AlphaScreen GST-Six1/His-Eya2 binding, biochemical; active compounds read low; activity change, % (no concentration beside the values); actives 0.56% (n = 360,000); in the data active means activity change below about -65%; inconclusive means mostly about -30% to -63%; further: on the % scale 0 is the no-effect control and ±100 the full control effect
Target sequence (O00167 whole entry, looked up): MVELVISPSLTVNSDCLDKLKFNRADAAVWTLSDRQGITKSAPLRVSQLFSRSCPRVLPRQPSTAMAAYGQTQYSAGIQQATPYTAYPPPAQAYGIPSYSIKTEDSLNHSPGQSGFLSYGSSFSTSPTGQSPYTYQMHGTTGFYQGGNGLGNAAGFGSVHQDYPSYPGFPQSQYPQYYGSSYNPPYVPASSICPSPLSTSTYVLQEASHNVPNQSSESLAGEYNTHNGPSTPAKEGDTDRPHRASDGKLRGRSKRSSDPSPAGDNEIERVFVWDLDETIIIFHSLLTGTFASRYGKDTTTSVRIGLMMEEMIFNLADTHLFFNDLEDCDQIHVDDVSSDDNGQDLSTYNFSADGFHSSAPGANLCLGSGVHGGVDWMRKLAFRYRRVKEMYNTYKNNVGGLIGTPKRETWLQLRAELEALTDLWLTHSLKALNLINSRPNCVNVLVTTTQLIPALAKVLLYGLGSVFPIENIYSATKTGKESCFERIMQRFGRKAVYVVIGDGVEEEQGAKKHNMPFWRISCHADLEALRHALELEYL
Target sequence (Q15475 whole entry, looked up): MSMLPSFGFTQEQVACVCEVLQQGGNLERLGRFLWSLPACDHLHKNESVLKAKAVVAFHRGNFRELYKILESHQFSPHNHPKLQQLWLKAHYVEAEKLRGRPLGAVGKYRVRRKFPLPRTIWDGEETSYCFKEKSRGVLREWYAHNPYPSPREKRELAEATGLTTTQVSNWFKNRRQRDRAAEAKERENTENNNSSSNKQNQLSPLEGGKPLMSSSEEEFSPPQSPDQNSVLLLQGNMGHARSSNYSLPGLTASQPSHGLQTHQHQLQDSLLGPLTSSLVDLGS
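AlphaScreen luminescence read after one hour at 37 °C in darkness. Pin-transferred compounds met GST-Six1 and His-Eya2 protein (5X stock 250 nM/500 nM) plus glutathione donor and Ni-chelate acceptor beads (5X, 50 ug/mL).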
Active calls of the source: *; ? = inconclusive; nt = no result shown; ! = not confirmed by another sample; [ ] = dose if it differs, or a comment. Only some compounds are listed: those with a hit (about 10% of all), similar ones and a draw of the others. Unless noted, the call rests on the fitted dose curve; in most records, active means well fitted inhibition curve with a large enough effect; inconclusive means small, poorly fitted or top-dose-only effect; inactive means no such curve, though single readings can be large or run the other way.

SMILES	BAZ2B inh	HP1b chromo inh	JMJD2A Tudor inh	G9a inh	CtBP-E1A blk	Six1-Eya2 inh
C=CCNc1nc(N)c(C(=O)c2ccc3c(c2)OCO3)s1	?	-26%	-33%	50µM*	-13	-14
CC(C)(C)OC(=O)N1O[C@H]2CC1[C@@H]1[C@@H]2N=NN1CCc1ccncc1	nt	33%	0%	nt	6	2
O=C(Nc1ccc(N2CCOCC2)cc1)c1csc([C@@H]2C[C@H](O)[C@@H](CO)O2)n1	nt	nt	nt	nt	1	4
O=C(NC(Cc1ccccc1)C(=O)O)/C(=C/c1ccc(Cl)cc1)NC(=O)c1ccco1 (stereo not drawn)	-1%	0%	-10%	50µM*	-1	8
Cc1cccc(C(=O)N/N=C/c2ccccn2)c1	3%	7%	?	16µM*	6	-29
COc1ccc(N2C(=O)C(Cl)=C(NCc3ccccc3)C2=O)cc1	-35%	21%	-24%[11.4 µM]	45µM*	5	-14
CC(C)c1ccccc1NC(=O)c1cnccn1	-3%	32%	-8%	-14%[12.7 µM]	4	-1
Cc1c(N=N/C(C(=O)Nc2ccccc2)=C(/O)c2ccccc2)c(=O)n(-c2ccccc2)n1C	8.9µM*	-4%	?	14µM*	-6	12
Cc1cc(CNC(=O)c2ccc(C)c([N+](=O)[O-])c2)c2ccccc2n1	-35%	22%	-8%	35µM*	-7	4
COCCNC(=O)c1ccc(-c2nc(CS(=O)(=O)c3ccccc3)c(C)o2)cc1	-4%	39%	-3%	-26%[59 µM]	nt	nt
CCC(CC)C(=O)Nc1nnc(S(=O)(=O)N2CCc3ccccc32)s1	?	20%	-6%	7.1µM*	4	-1
COc1cc(/C=C/C(=O)OCC(=O)N2CC3(C)CC2CC(C)(C)C3)ccc1O (stereo not drawn)	-1%	15%	-20%	18%[59 µM]	-6	-6
CC(C)(C)c1ccc(COC(=O)Nc2ccc(F)cc2)cc1	27%	26%	11%	-11%[59 µM]	?	-1
O=C1CCC(C(=O)N2CCCC(C(=O)c3ccc4ccccc4c3)C2)=NN1 (stereo not drawn)	-17%	44%	-17%	?	2	21
CN1CCc2cccc3c2C1Cc1ccc(O)c(O)c1-3 (stereo not drawn)	?	?	40µM*	1.9µM*!	1	3
COc1ccc(Br)cc1CN1CCN(S(=O)(=O)Cc2ccccc2)CC1	-21%	?	8.9µM*	20µM*	-4	5
S=C(NCCCN1CCOCC1)N1CCN(c2nc(-c3ccccc3)cs2)CC1	?	-14%	?	56µM*	-17	-9
NC(=O)CC(NC(=O)c1ccc(Br)cc1)c1ccc(NCc2ccc(F)c(F)c2)c([N+](=O)[O-])c1 (stereo not drawn)	-28%	11%	-26%	?	0	-9
CCOC(=O)c1sc(=S)n(-c2ccc(F)c(F)c2)c1N	4%	-39%	?	?	1	-1
COc1ccc(-c2noc(CN3CCCC(OCc4ccccn4)C3)n2)cc1 (stereo not drawn)	-20%	21%	-24%	50µM*	3	-1
Cc1cc(NC(=O)CSc2nnc(Cc3cccn3C)n2CCc2ccccc2)no1	?	-7%	-23%	6%	-5	-9
O=C1CC(c2ccc(O)cc2)Oc2cc(O)cc(O)c21 (stereo not drawn)	-10%	27%	-15%	-5%	4	-2
O=C(N/N=C\c1ccc(Cl)cc1)c1sccc1-n1cccc1	3%	26%	-12%	-13%	-1	-11
O=C(NCCCn1ccnc1)/C(=C\c1ccco1)NC(=O)c1ccco1	89µM*	36%	-6%	?	-8	25
COc1ccc(-n2c(Cn3nnc4ccccc43)nnc2SCC(=O)O)cc1	nt	29%	-6%	-7%[59 µM]	-1	7
SMILES	BAZ2B inh	HP1b chromo inh	JMJD2A Tudor inh	G9a inh	CtBP-E1A blk	Six1-Eya2 inh
CCCCC(CC)C(=O)Nc1ccc(Nc2ccccc2)cc1 (stereo not drawn)	?	-25%	?	?	-14	-23
O=C(CN1CCN(CC(=O)c2ccc(F)cc2)CC1)Nc1ccccc1Cl	-5%	-2%	-31%	7.1µM*	0	3
O=C(O)c1cccc(NC(=S)N/N=C/c2cccc(O)c2)c1	-23%	-7%	-17%	-23%	-7	-1
C#CCOc1ccc(/C=C2\SC(=S)N(Cc3cccnc3)C2=O)cc1	-9%	15%	-11%	-4%[59 µM]	-14	-9
CCOC(=O)COc1nc(-c2ccco2)cc(-c2ccco2)c1C#N	-22%	22%	36%	-30%[59 µM]	22	18
Cc1cccc(NC(c2cccc(Cl)c2)c2ccc3cccnc3c2O)n1 (stereo not drawn)	10µM*	31%	16µM*	-41%[59 µM]	nt	nt
CCOC(=O)CCSCC(=O)Nc1nnc(C)s1	-7%	34%	-6%	-8%[59 µM]	6	8
CCC(=O)NCCc1nc2cc(NC(=O)c3ccc(F)cc3)ccc2n1C	8%	45%	-11%	-23%	nt	4
Cc1ccc(S(=O)(=O)N(C)C)cc1NC(=O)c1cc(C(C)(C)C)nn1Cc1ccccc1	23%	52%	-21%	9%	-23	5
COc1ccc(C=CC(=O)c2c(OC)cc(OC)c(OC)c2O)cc1	nt	40µM*	?	nt	2	-8
Cc1cc(C)c(NC(=O)CSc2nnc3[nH]c(=O)cc(C)n23)c(C)c1	-12%	44%	1%	6%[59 µM]	nt	nt
COc1ccccc1N1CCN(C2CCCN(S(=O)(=O)c3ccc(C)cc3)C2)CC1 (stereo not drawn)	-32%	6%	-31%	56µM*	-10	-18
